From ChEMBL document CHEMBL4513216, “Probing the Open Global Health Chemical Diversity Library for Multistage-Active Starting Points for Next-Generation Antimalarials” (ACS Infect Dis, 2020) come the findings set out here.

Structures are written as SMILES. In all, about 69,000 compounds went through this assay and about 8,600 (12%) showed an effect of 50% or more. This is one part of a sample in which strong results are shown more often than they occur.

The test system of this assay is Plasmodium berghei. The assay is described as follows: Screen against P. berghei liver stage (PbLuc), transformed with Luciferase, at 10uM. It counts as functional, HepG2. The conditions noted are these: tested at 10 uM.
For the molecule `c1cc2c(cc1Cn1cc(C3CCOC3)nn1)OCO2` (stereo not given), the INHIBITION is recorded as 17.6%.

With `COc1ccc(CNCc2ccc(N3CCCCC3)nc2)cc1OC`, the INHIBITION came to 52.7%.

Consider `O=C(O)CCn1ccc(=O)c2cc(F)ccc21`, for which the INHIBITION was determined as 38.1%.

Consider `CC(=O)N1CCN(Cc2c(C)sc3ccccc23)CC(O)C1` (stereo not given), for which the INHIBITION is reported as 35.4%.

With `CNc1snc(C)c1C(=O)N1CCCC(n2cccn2)C1` (stereo not given), the INHIBITION is on record as 46.2%.

On to `O=C(c1cn(CC(=O)N2CCCCC2)c2ccccc12)C1CC1`, for which the INHIBITION is reported as 13.94%.

With `Cc1cnn(CC(=O)N2CCC3(CCC(=O)N(C4CCCC4)C3)CC2)c1`, the INHIBITION was 39.1%.

As to `CS(=O)(=O)N1CCOCC2(CN(Cc3ccc(F)cc3)CCO2)C1` (stereo not given), the INHIBITION was found to be 57.4%.

As to `COc1cccc(C(CO)NC(=O)NC(C)C)c1` (stereo not given), the INHIBITION was 91.1%.

On to `O=c1[nH]c2cn(-c3cccc(Cl)c3)c(=O)n2[nH]1`, for which the INHIBITION was found to be -14.9%.

With `O=C(NCC1CC1)[C@H]1C[C@@H]2CCN(CCc3ccccc3)C[C@H]2O1`, the INHIBITION is 54.4%.

For the molecule `CN1C(=O)COc2ccc(C(=O)Cn3cnc4ccsc4c3=O)cc21`, the INHIBITION was 47.9%.

Consider `Cc1nc(CN2CCOCC2c2[nH]ncc2C)cs1` (stereo not given), for which the INHIBITION was 8.335%.

For the molecule `COCCN1CCC2(CCN(CC3CC3)CC2)C1=O`, the INHIBITION was 8.85%.

`CCN1Cc2c(C(=O)NC)ncn2-c2ccccc2S1(=O)=O`: the INHIBITION is given as 45.1%.

Consider `Cc1cccc(Nc2nccnc2C2CCCN(CC(=O)N(C)C)C2)n1` (stereo not given), for which the INHIBITION was 36.7%.

In the case of `Cc1ccc(S(=O)(=O)NC(=O)CCOCc2ccccc2)s1`, the INHIBITION is recorded as 36.3%.

With `COc1cccc(CNC(=O)N2CCN3CCNC(=O)C3C2)c1` (stereo not given), the INHIBITION is listed as 15.2%.

For the molecule `OC1(Cn2ccc3ncccc32)CCN(Cc2ccccn2)CC1`, the INHIBITION was determined as 50.6%.

Turning to `CCc1n[nH]c(C2CN(C(=O)c3cc4c(s3)CCC4)CCO2)n1` (stereo not given), the INHIBITION is -7.31%.

`CCn1cnnc1CNC(=O)N1CCN(c2ccccc2O)CC1`: the INHIBITION is 36.1%.

As to `CC(Nc1cccc2c1OCCO2)C(=O)NC(N)=O` (stereo not given), the INHIBITION was -45.2%.

Turning to `CC(C)c1nc2c(n1C)CCN(CC(=O)Nc1cccnc1)C2`, the INHIBITION is reported as -55.4%.

In the case of `CC(=O)N1[C@H](Cn2cncn2)C[C@@H]2CN(Cc3ccccn3)CC[C@@H]21`, the INHIBITION was 34.1%.

`CN1CCN(C(=O)c2ccc(Cn3cc(Br)cn3)cc2)CC1`: the INHIBITION was 30.7%.

For the molecule `Cc1c(C(C)NC2CCCC2)cnn1-c1ccc(F)cc1F` (stereo not given), the INHIBITION was 31.9%.

`O=C(c1cccnc1)N1CCn2cc(CN3CCCC3)nc2C1`: the INHIBITION was 31.1%.

For the molecule `COc1cccc2c1ccn2CC(=O)N1CCCC(C(=O)O)C1` (stereo not given), the INHIBITION is recorded as 31.7%.

Consider `CCCc1cc(N2CCC(NCC3(O)CCCCC3)CC2)nc(C)n1`, for which the INHIBITION came to 6.69%.

Take `Cn1cccc1C(=O)N1C[C@@H]2C[C@@H](c3nc(C4CC4)cs3)O[C@@H]2C1`: the INHIBITION was -5.08%.
